# Compound activity: PubChem BioAssay, National Center for Advancing Translational Sciences (NCATS)
# Rows were chosen to be rich in hits. Some 6.8% of all compounds tested hit in one or more screens of this group.
# TSG101-PTAP inh = blocks PTAP/TSG101 interaction to inhibit HIV-1 budding | 340,000 tested, under 10 active | Potency, µM (series often up to 115 µM), for inactives: top-dose activity change, negative = inhibition, most hits filed as inhibitors | Fluorescence polarization, FITC-PTAP peptide / Tsg101 binding; active = well fitted inhibition curve with a large enough effect in the main read-out, with a control signal flat, not every such curve was filed as active; inconclusive = small, poorly fitted or top-dose-only effect, or effect the other way, or a change in a side signal; inactive = no such curve, though single readings can be large or run the other way; note: % of control where 0% means no effect
# Target sequence (Q99816 whole entry, looked up): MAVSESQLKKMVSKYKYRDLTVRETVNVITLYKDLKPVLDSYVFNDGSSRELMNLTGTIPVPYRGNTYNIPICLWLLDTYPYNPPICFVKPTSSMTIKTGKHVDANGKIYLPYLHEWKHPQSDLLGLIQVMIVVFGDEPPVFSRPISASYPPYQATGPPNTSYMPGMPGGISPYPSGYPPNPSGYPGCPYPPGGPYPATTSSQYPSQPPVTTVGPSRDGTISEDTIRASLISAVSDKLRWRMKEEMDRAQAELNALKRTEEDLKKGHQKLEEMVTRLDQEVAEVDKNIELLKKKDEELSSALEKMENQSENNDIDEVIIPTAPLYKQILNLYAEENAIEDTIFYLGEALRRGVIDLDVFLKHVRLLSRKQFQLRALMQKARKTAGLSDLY
#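 Compounds were pin-transferred onto Tsg101 binding domain (10 uM final) in HEPES pH 7.5 buffer, then FITC-PTAP peptide was added at 50 nM final. After 20 min at RT, polarization reported peptide displacement across a qHTS concentration series.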
# SW480 rereplic = DNA re-replication induction in SW480 cells; SW480 DNA re-replication, Hoechst DNA content imaging, 48 h; Potency, µM (doses to about 46.1 µM), for inactives: top-dose re-replication activation, most hits filed as activators; 1.8% of 340,000 active; note: % of control where 0% means no effect; nearly all actives have a fitted effect of over 55% in size
#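 Readout is total intensity of Hoechst-stained nuclei, excited at 405 nm and collected at 500-530 nm. Compound treatment lasted 48 hr at 37 C in 5% CO2 before staining.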
# KB-V1 cytotox = kills drug-selected multidrug resistant KB-V1 cells | KB-V1 MDR cells viability, CellTiter-Glo, 72 h | Potency, µM (titrated, usually from 46.1 µM), actives largely listed as cytotoxic | 3.4% of 400,000 active | AID 1347076; note: % is set by controls: 0 for no effect and ±100 for the full control effect; nearly all actives have a fitted effect of over 60% in size
#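 Readout: CellTiter-Glo luminescence, 10 min after addition. Cells: KB-V1 MDR subline, 72 h at 37 degrees C with compound. Analysis: corrected, normalized data fitted to concentration-effect curves.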
# PINK1 expr mod = PINK1 expression modulation; Potency, µM (highest dose often 76.6 µM), without a hit: at the top dose activation (PINK1 increase), hits mostly activators; 0.2% of 410,000 active; AID 624263; PINK1 immunofluorescence, high-content cytometry, 24 h; active = well fitted activation curve with a large enough effect; inconclusive = small, poorly fitted or top-dose-only effect; cell line not stated here; note: % of control where 0% means no effect; nearly all actives have a fitted effect of over 65% in size
#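 Stable cell line, 250 cells/well, 12 h attachment; compounds pinned at 5 concentrations, 24 h; CCCP control. Fixed with nuclear dye, primary antibodies 12 h at 10 degrees C, secondary plus cell stain; laser-scanning cytometer read.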
# MCF10A rereplic = induces DNA re-replication in MCF 10a normal breast cells; 2.9% of 350,000 active; MCF 10A DNA re-replication, Hoechst nuclear intensity, 48 h; Potency, µM (highest dose often 46.1 µM), without a hit: at the highest dose activity, positive = re-replication, most hits filed as activators; note: % of control where 0% means no effect; nearly all actives have a fitted effect of over 50% in size
# KB-3-1 tox = KB-3-1 parental cell cytotoxicity; KB-3-1 viability, CellTiter-Glo ATP luminescence, 72 h; Potency, µM (highest dose often 46.1 µM), actives largely listed as cytotoxic; 1.4% of 400,000 active; note: % is set by controls: 0 for no effect and ±100 for the full control effect; nearly all actives have a fitted effect of over 60% in size
#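 Using CellTiter-Glo luminescence, growth of non-resistant KB-3-1 adenocarcinoma cells is assessed 72 h after pin-tool compound addition at 37 °C. Normalized responses across the concentration series yield fitted curves.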
# * hit, by the source's call; i = inactive; ? = inconclusive; . = no result given; [ ] = remark or other dose. Unless noted, calls come from the whole dose curve; as a rule, active = well fitted curve in the direction sought with a large enough effect; inconclusive = small, poorly fitted or top-dose-only effect, or another doubt; inactive = no such curve, though single readings can be large; an effect the other way counts as inactive or inconclusive. Potency is the fitted concentration of half-maximal effect.
SMILES,TSG101-PTAP inh,SW480 rereplic,KB-V1 cytotox,PINK1 expr mod,MCF10A rereplic,KB-3-1 tox
Cn1nc(-c2ccc(F)cc2)nc2c(=O)n(C)c(=O)nc1-2,.,.,5.2µM*,-1%,.,2.9µM*
COCCCNC(=O)c1ccc(Cn2c(=O)c3ccccc3n(CC(=O)Nc3c(C)cccc3C)c2=O)cc1,.,.,i,4%,.,i
Cc1ccc(Cl)cc1N1CCN(C(=O)c2cn(C)c3ccc(S(=O)(=O)N4CCC(C)CC4)cc3c2=O)CC1,.,.,i,1%,.,i
COc1ccc(S(=O)(=O)Nc2cc(C)cc(C)n2)c2ccccc12,0%,13%,i,.,10%,i
O=C(NCc1ccc(OC(F)(F)F)cc1)C1CC(c2cccc(F)c2)=NO1 (stereo not drawn),-2%,1%,i,2%,?,i
Cc1nn(Cc2ccc(C(=O)NN)cc2)c(C)c1Cl,-5%,-2%,i,1%,1%,i
CCCCn1c(=NC(=O)c2ccco2)c(C(=O)OCC)cc2c(=O)n3cccc(C)c3nc21,1%,18µM*,i,9%,6.5µM*,i
CC(C)(C)OC(=O)N1CCC(c2c(C(=O)N3CCCCC3)cnn2-c2ccccc2Cl)CC1,.,.,i,-1%,.,i
CN(C)CCCn1c(-c2ccccc2)nc(=S)c2c1CCCC2,-2%,3.3µM*,i,-2%,-181%[0.0737 µM],i
Cc1nn(CC(C)C)c(Cl)c1C(=O)N(c1ccc(Cl)cc1F)S(C)(=O)=O,-5%,11%,?,3%,21µM*,i
COc1ccc(CNC(=O)C2CCN(Cc3nc(-c4ccc(OC)c(OC)c4)oc3C)CC2)cc1,.,.,i,0%,.,i
CCOC(=O)c1sc(NC(=O)c2cccc(S(=O)(=O)N3c4ccccc4CC3C)c2)cc1C (stereo not drawn),-1%,?,i,6%,8.2µM*,i
CC1CCN(c2ncnc3c2cnn3-c2ccc(F)cc2)CC1,.,.,i,0%,.,i
CC(C)C(NC(=O)c1ccccn1)c1nnc2n1CCN(Cc1ccc3ccccc3c1)CC2 (stereo not drawn),.,.,.,-1%,.,.
Nc1nc(N)c2cc(Sc3ccc4ccccc4c3)ccc2n1,4%,?,i,-1%,16µM*,21µM*
O=C(CS(=O)(=O)c1ccccc1)Nc1ncc([N+](=O)[O-])s1,0%,0%,i,0%,-2%,i
COc1ccc(-c2nnc(SCC(=O)N3CCC(Cc4ccccc4)CC3)o2)cc1OC,-11%,0%,5.2µM*,0%[38.3 µM],2%,i
COc1ccccc1-n1nnnc1SCC(=O)Nc1ccccn1,-8%,0%,16µM*,?,10%,i
Cc1cc(C)cc(NC(=O)Cn2nnc(C(=O)NCc3ccc(F)cc3)c2N)c1,-4%,29µM*,i,1%,?,i
CC(C)(CO)[C@@H](O)C(=O)NCCC(=O)NCCSSCCNC(=O)CCNC(=O)[C@H](O)C(C)(C)CO,.,-2%,.,.,10%,.
CCOC(=O)N1CCN(Cc2ccc3c(c2)CN(C(=O)c2sc(C)nc2C)CCO3)CC1,.,.,.,0%,.,.
CCC[C@@H](CN1CCC[C@H]1CN1C(N)=NC[C@@H]1Cc1ccccc1)N1C[C@@H]([C@H](C)CC)N(CCCC2CCCC2)C1=N,0%,?,i,?,18µM*,?
O=C(Nc1nc2c(s1)CN(Cc1ccccc1)CC2)c1cccc(S(=O)(=O)N2CCc3ccccc32)c1,?,16µM*,6.5µM*,5%,10µM*,?
COc1ccc([C@H]2CC(=O)C=C(c3cc(Br)ccc3OC)C2)cc1,1%,?,?,2%,?,?
Cc1ccc(S(=O)(=O)Cc2ccc(C(=O)N3CCN(c4ccccn4)CC3)o2)cc1,-2%,?,?,5%,-3%,i
SMILES,TSG101-PTAP inh,SW480 rereplic,KB-V1 cytotox,PINK1 expr mod,MCF10A rereplic,KB-3-1 tox
O=C1c2ccccc2C(=O)N1CCCc1nc2ccccc2c(=O)n1Cc1ccco1,0%,-5%,?,0%,1%,i
OC[C@@H]1CN(Cc2ccc(-c3ccccc3)cc2)C[C@H](n2cnc3c(Nc4ccccc4)ncnc32)O1,.,.,21µM*,1%,.,13µM*
CC(C)N(C(=O)[C@H]1C[C@H](CC(=O)NCCC2=CCCCC2)C(=O)N2CCc3c([nH]c4cc(-c5ccco5)ccc34)[C@]12C)C(C)C,-8%,9%,?,6%,27%,23µM*
O=C(c1cccc([N+](=O)[O-])c1)N1CCN(c2ccccn2)CC1,-2%,16µM*,i,-2%,-3%,i
CC(C)N(C(=O)N1CCC(c2nc(-c3ccncc3)no2)CC1)C(C)C,-3%,0%,10µM*,-2%[38.3 µM],2%,?
COc1cccc(-n2nnc(-c3nc(-c4ccccc4F)no3)c2C)c1,.,.,.,0%,.,.
O=C(Oc1cccc2cccnc12)c1ccc(N2C(=O)C3C4CCC(C4)C3C2=O)cc1 (stereo not drawn),0%,18µM*,i,1%,15µM*,i
O=c1ccc2ccccc2c2ccccc12,.,.,?,-1%,.,8.2µM*
COc1ccc(N2CCN(C(=O)NC(=O)c3ccccc3)CC2)cc1,-2%,-5%,i,-2%,5%,i
CN(C)CCCNS(=O)(=O)c1ccc(NC2CCCCCC2)c([N+](=O)[O-])c1,2%,?,?,5%,?,18µM*
COCc1cc(C)nc(SCC(=O)Nc2nc(C)cs2)c1C#N,-4%,?,i,5%,16µM*,?
CCN(CC)S(=O)(=O)c1ccc2oc(C(=O)NCCCN3CCOCC3)c(C)c2c1,-6%,9%,i,.,4%,i
Cc1ccc(NC(=O)c2c(C)nc3sc(C(=O)Nc4ccc(F)cc4)c(N)c3c2-c2ccc(Cl)cc2)c(C)c1,.,.,i,1%,.,i
CN(C)CCCNC(=O)/C=C/c1ccc2c(c1)OCO2,-1%,-3%,i,-1%,13%,i
O=[N+]([O-])c1ccc(CN2CCN(c3ccc([N+](=O)[O-])cc3)CC2)cc1,-1%,-4%,i,0%,15%,?
O=C(O)CC(=O)NC12CC3CC(CC(C3)C1)C2,-3%,-8%,?,-2%,-6%,i
CCN(CC(=O)NCc1ccc(F)cc1)C(=O)COc1ccc2ccccc2c1,-1%,9%,15µM*,8%,0%,i
CCN(CC)S(=O)(=O)c1cccc(NC(=O)CC2CCCC2)c1,-3%,-2%,i,1%,2%,i
COc1ccc(CN2CCN(CC3CC3)CC2CCO)c(C)c1C (stereo not drawn),-11%,-42%,i,0%,26µM*,i
O=C(Cc1csc(Nc2nc(=S)[nH]c3ccccc23)n1)NCc1ccc(Cl)cc1,.,?,i,13%[38.3 µM],16µM*,i
